Results filed as inconclusive are left out. The source made the active and inactive calls. Calls come from the whole dose curve; as a rule, active = well fitted inhibition curve with a large enough effect; inconclusive = small, poorly fitted or top-dose-only effect; inactive = flat fitted curve, though single readings scatter.
experiment: Drug repurposing screens with cells derived from glioblastoma tumor samples (AID 1345199); conditions: GBM patient neurospheres viability, ATP luminescence, 48 h; at 21.2 µM (top of the series); tumour line B; note: nearly all actives have a fitted effect of over 40% in size
Procedure, shortened: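 Primary testing used CD133+ neurospheres from four GBM patients, seven concentrations, 48 h exposure and ATP-based viability; confirmation added three slower-growing patient lines.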
% is set by controls: 0 for no effect and ±100 for the full control effect.

Structure (SMILES)	activity, negative = cell killing
CO[C@H]1C[C@H](O[C@H]2[C@H](C)[C@@H](O[C@@H]3O[C@H](C)C[C@H](N(C)C)[C@H]3OC(C)=O)[C@@H](C)C[C@]3(CO3)C(=O)[C@H](C)[C@@H](OC(C)=O)[C@@H](C)[C@@H](C)OC(=O)[C@@H]2C)O[C@@H](C)[C@@H]1OC(C)=O	-6.68% (inactive)
C[C@H](CCC(=O)O)[C@H]1CC[C@H]2[C@@H]3[C@H](O)C[C@@H]4C[C@H](O)CC[C@]4(C)[C@H]3CC[C@]12C	1.96% (inactive)
CCC(=O)O[C@@H]1CC(=O)O[C@H](C)C/C=C/C=C/[C@H](O)[C@H](C)C[C@H](CC=O)[C@H](O[C@@H]2O[C@H](C)[C@@H](O[C@H]3C[C@@](C)(O)[C@@H](OC(=O)CC)[C@H](C)O3)[C@H](N(C)C)[C@H]2O)[C@H]1OC	-16.2% (inactive)
CC[N+](C)(C)Cc1ccccc1Br	0.866% (inactive)
CC(C)(C)C(=O)OCOC(=O)[C@@H]1N2C(=O)[C@@H](N=CN3CCCCCC3)[C@H]2SC1(C)C	-4.41% (inactive)
CC1(C)S[C@@H]2[C@H](NC(=O)[C@@H](NC(=O)N3CCNC3=O)c3ccccc3)C(=O)N2[C@H]1C(=O)O	-3.93% (inactive)
CC1(C)S[C@@H]2[C@H](NC(=O)C(N)c3ccccc3)C(=O)N2[C@H]1C(=O)OC1OC(=O)c2ccccc21 (some centres undefined)	-22.1% (inactive)
Cc1cc(C(=O)NNCc2ccccc2)no1	-7.11% (inactive)
CC(Oc1ccccc1)C(=O)N[C@@H]1C(=O)N2[C@@H]1SC(C)(C)[C@@H]2C(=O)O (some centres undefined)	-4.78% (inactive)
CC(=O)N(CC(C)C(=O)O)c1c(I)cc(I)c(N)c1I (centres undefined)	-5.01% (inactive)
CO[C@@H]1[C@@H](O[C@@H]2O[C@H](C)[C@@H](O[C@H]3C[C@@](C)(O)[C@@H](O)[C@H](C)O3)[C@H](N(C)C)[C@H]2O)[C@@H](CC=O)C[C@@H](C)[C@@H](O[C@@H]2CC[C@H](N(C)C)[C@@H](C)O2)/C=C/C=C/C[C@@H](C)OC(=O)C[C@H]1O	2.63% (inactive)
CNC(C)[C@@H]1CC[C@@H](N)[C@@H](O[C@H]2[C@H](O)[C@@H](O[C@H]3OC[C@](C)(O)[C@H](NC)[C@H]3O)[C@H](N)C[C@@H]2N)O1 (some centres undefined)	-11.6% (inactive)

same assay, conditions: GBM patient neurospheres viability, ATP luminescence, 48 h; at 21.2 µM (top of the series); tumour line D

Structure (SMILES)	activity, negative = cell killing
CO[C@H]1C[C@H](O[C@H]2[C@H](C)[C@@H](O[C@@H]3O[C@H](C)C[C@H](N(C)C)[C@H]3OC(C)=O)[C@@H](C)C[C@]3(CO3)C(=O)[C@H](C)[C@@H](OC(C)=O)[C@@H](C)[C@@H](C)OC(=O)[C@@H]2C)O[C@@H](C)[C@@H]1OC(C)=O	-16.6% (inactive)
C[C@H](CCC(=O)O)[C@H]1CC[C@H]2[C@@H]3[C@H](O)C[C@@H]4C[C@H](O)CC[C@]4(C)[C@H]3CC[C@]12C	6.12% (inactive)
CCC(=O)O[C@@H]1CC(=O)O[C@H](C)C/C=C/C=C/[C@H](O)[C@H](C)C[C@H](CC=O)[C@H](O[C@@H]2O[C@H](C)[C@@H](O[C@H]3C[C@@](C)(O)[C@@H](OC(=O)CC)[C@H](C)O3)[C@H](N(C)C)[C@H]2O)[C@H]1OC	-1.85% (inactive)
CC[N+](C)(C)Cc1ccccc1Br	-1.19% (inactive)
CC(C)(C)C(=O)OCOC(=O)[C@@H]1N2C(=O)[C@@H](N=CN3CCCCCC3)[C@H]2SC1(C)C	17.4% (inactive)
CC1(C)S[C@@H]2[C@H](NC(=O)[C@@H](NC(=O)N3CCNC3=O)c3ccccc3)C(=O)N2[C@H]1C(=O)O	-6.96% (inactive)
CC1(C)S[C@@H]2[C@H](NC(=O)C(N)c3ccccc3)C(=O)N2[C@H]1C(=O)OC1OC(=O)c2ccccc21 (some centres undefined)	-10.3% (inactive)
Cc1cc(C(=O)NNCc2ccccc2)no1	-19.1% (inactive)
CC(Oc1ccccc1)C(=O)N[C@@H]1C(=O)N2[C@@H]1SC(C)(C)[C@@H]2C(=O)O (some centres undefined)	-2.95% (inactive)
CC(=O)N(CC(C)C(=O)O)c1c(I)cc(I)c(N)c1I (centres undefined)	-13.7% (inactive)
CO[C@@H]1[C@@H](O[C@@H]2O[C@H](C)[C@@H](O[C@H]3C[C@@](C)(O)[C@@H](O)[C@H](C)O3)[C@H](N(C)C)[C@H]2O)[C@@H](CC=O)C[C@@H](C)[C@@H](O[C@@H]2CC[C@H](N(C)C)[C@@H](C)O2)/C=C/C=C/C[C@@H](C)OC(=O)C[C@H]1O	8.89% (inactive)
CNC(C)[C@@H]1CC[C@@H](N)[C@@H](O[C@H]2[C@H](O)[C@@H](O[C@H]3OC[C@](C)(O)[C@H](NC)[C@H]3O)[C@H](N)C[C@@H]2N)O1 (some centres undefined)	12.7% (inactive)

same assay, conditions: GBM patient neurospheres viability, ATP luminescence, 48 h; at 21.3 µM (top of the series); tumour line A

Structure (SMILES)	activity, negative = cell killing
CO[C@H]1C[C@H](O[C@H]2[C@H](C)[C@@H](O[C@@H]3O[C@H](C)C[C@H](N(C)C)[C@H]3OC(C)=O)[C@@H](C)C[C@]3(CO3)C(=O)[C@H](C)[C@@H](OC(C)=O)[C@@H](C)[C@@H](C)OC(=O)[C@@H]2C)O[C@@H](C)[C@@H]1OC(C)=O	-20.4% (inactive)
C[C@H](CCC(=O)O)[C@H]1CC[C@H]2[C@@H]3[C@H](O)C[C@@H]4C[C@H](O)CC[C@]4(C)[C@H]3CC[C@]12C	-15.4% (inactive)
CCC(=O)O[C@@H]1CC(=O)O[C@H](C)C/C=C/C=C/[C@H](O)[C@H](C)C[C@H](CC=O)[C@H](O[C@@H]2O[C@H](C)[C@@H](O[C@H]3C[C@@](C)(O)[C@@H](OC(=O)CC)[C@H](C)O3)[C@H](N(C)C)[C@H]2O)[C@H]1OC	-24.3% (inactive)
CC[N+](C)(C)Cc1ccccc1Br	-11% (inactive)
CC(C)(C)C(=O)OCOC(=O)[C@@H]1N2C(=O)[C@@H](N=CN3CCCCCC3)[C@H]2SC1(C)C	-13.2% (inactive)
CC1(C)S[C@@H]2[C@H](NC(=O)[C@@H](NC(=O)N3CCNC3=O)c3ccccc3)C(=O)N2[C@H]1C(=O)O	-17.7% (inactive)
Cc1cc(C(=O)NNCc2ccccc2)no1	-21.8% (inactive)
CC(Oc1ccccc1)C(=O)N[C@@H]1C(=O)N2[C@@H]1SC(C)(C)[C@@H]2C(=O)O (some centres undefined)	2.19% (inactive)
CC(=O)N(CC(C)C(=O)O)c1c(I)cc(I)c(N)c1I (centres undefined)	-23.8% (inactive)
CNC(C)[C@@H]1CC[C@@H](N)[C@@H](O[C@H]2[C@H](O)[C@@H](O[C@H]3OC[C@](C)(O)[C@H](NC)[C@H]3O)[C@H](N)C[C@@H]2N)O1 (some centres undefined)	-18.8% (inactive)

— PubChem BioAssay (NCATS)
